a7 integrin act – integrin-mediated muscular dystrophy alleviation activation. Potency, µM (titrated, usually from 38.3 µM), for the others: top-dose activation, actives largely listed as activators. AID 624291. alpha7betagal myoblasts, beta-gal FDG fluorescence, 48 h. actives 0.064% (n = 350,000); active = well fitted activation curve with a large enough effect; inconclusive = small, poorly fitted or top-dose-only effect; inactive = no such curve, though single readings can be large or run the other way;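 note: potency is the fitted concentration of half-maximal effect; 100% = response of the positive control SU9516; nearly all actives have a fitted effect of over 60% in size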
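Alpha7betagal+/- myoblasts (passage 13) were plated 16-24 hr, then exposed to compounds (1:260 dilution of DMSO stock) for 48 hours at 37C. After MPER lysis, β-galactosidase reporter activity was read as FDG fluorescence (ex 480/em 540) after 30 minutes.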
D3 ag – agonists of human D3 dopamine receptor; max activation, %; P35462; AID 652048; actives 0.58% (n = 410,000); D3R DiscoveRx beta-arrestin cells, luminescence, 90 min; in the data active = max activation above about 30%; note: 0% is about no effect
Target sequence (P35462 whole entry, looked up): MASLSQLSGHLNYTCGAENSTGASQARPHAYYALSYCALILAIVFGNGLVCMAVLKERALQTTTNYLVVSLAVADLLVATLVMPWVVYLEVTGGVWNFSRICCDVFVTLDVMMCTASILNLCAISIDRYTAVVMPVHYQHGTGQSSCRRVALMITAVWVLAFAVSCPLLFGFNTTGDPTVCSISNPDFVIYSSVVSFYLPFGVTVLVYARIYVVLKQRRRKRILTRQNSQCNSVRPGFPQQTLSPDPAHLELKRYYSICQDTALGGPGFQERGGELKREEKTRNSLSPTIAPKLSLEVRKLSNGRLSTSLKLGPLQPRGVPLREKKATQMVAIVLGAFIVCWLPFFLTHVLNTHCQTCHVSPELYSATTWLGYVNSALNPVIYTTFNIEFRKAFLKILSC
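Agonist-mode cell screen: cells plated at 1500/well and incubated overnight at 37 °C, then exposed to library compounds for 90 min at 37 °C. Detection reagent was added for 30–60 min at room temperature, and luminescence was read.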
D3 antag – blocks the human D3 dopamine receptor | P35462 | max response, negative = inhibition, % | D3R cells, DiscoveRx beta-arrestin luminescence, antagonist mode; active compounds read low | actives 2.5% (n = 360,000) | AID 652054; in the data active = max response below about -50%; inconclusive = no clear call, values can overlap the other calls; note: % is set by controls: 0 for no effect and ±100 for the full control effect
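Cells expressing the human receptor were seeded at 1500 cells/well, incubated overnight at 37 degrees C in 5% CO2, then exposed to library compounds with dopamine controls for 90 minutes at 37 degrees C before luminescent detection.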
* hit, by the source's call; ! = not active in a repeat; [ ] = another dose, or the depositor's remark. Only some compounds are listed: those with a hit (about 2.9% of all), similar ones and a draw of the others.

Results for CCC(CC)C(=O)Nc1nc2c(s1)CC(C)CC2 (stereo not given) ?
D3 ag: -11.7

What do the screens show for `COC(=O)[C@]1(Cc2ccccc2)N[C@H](c2ccc(-c3cccc(Cl)c3)cc2)[C@@H]2C(=O)N(C)C(=O)[C@@H]21`?
a7 integrin act: 7.9%; D3 ag: -28.7; D3 antag: inconclusive

How did COc1ccc(OCCN2CCC(C(=O)NC(c3ccc(Cl)cc3)c3cnccn3)CC2)cc1 (stereo not given) do in these assays?
D3 ag: -12.6; D3 antag: inconclusive

What do the screens show for `COc1ccc(/C=C2/SC(=S)N(c3ccc(S(=O)(=O)Nc4nccs4)cc3)C2=O)cc1`?
a7 integrin act: -19.4%; D3 ag: 16.0; D3 antag: -54.4*

How did O=C(NCCc1ccccc1)c1[nH]c(C(F)(F)F)nc1-c1ccccc1 do in these assays?
D3 ag: 7.7; D3 antag: 10.4

Results for Cc1cc2oc(=O)cc(CN3CCC(C)CC3)c2c(C)c1Cl ?
a7 integrin act: 15.5%; D3 ag: 0.1; D3 antag: 20.6

What do the screens show for `C[C@H]1CN([C@@H](C)CO)C(=O)c2c(c3ccccc3n2C)-c2ccccc2CO[C@H]1CN(C)Cc1cccc(F)c1`?
a7 integrin act: 0.9%; D3 ag: 0.8; D3 antag: 4.1

Results for Cn1c(=O)c2c(C(=O)O)cc(-c3ccccc3)nc2n(Cc2ccccc2)c1=O ?
a7 integrin act: 40.3%; D3 ag: 1.2; D3 antag: 10.9

How did CCC1CCCCN1CCCCOc1cccc(Cl)c1 (stereo not given) do in these assays?
a7 integrin act: -65.5%; D3 ag: -21.3; D3 antag: -96.2*

Results for CSCCCN1CCCC(CO)(Cc2ccc(F)cc2)C1 (stereo not given) ?
a7 integrin act: -63.9%; D3 ag: -5.6; D3 antag: 0.0

How did O=C(CCN1CCN(c2ccccc2)CC1)NNC(=O)c1ccccc1 do in these assays?
a7 integrin act: 4.2%; D3 ag: 8.0; D3 antag: -53.6*

Results for CC(C)(Oc1ccc(Cl)cc1)C(=O)NCC(c1ccco1)N1CCCCC1 (stereo not given) ?
a7 integrin act: -25.4%; D3 ag: -25.1; D3 antag: -12.7

What do the screens show for `C=CCc1ccc(OCC(O)CN2CCCCC2)c(OC)c1` (stereo not given)?
a7 integrin act: 7.4%; D3 ag: 1.0; D3 antag: -16.6

How did Cc1cccc(C)c1OCC(O)CN1CCc2ccccc2C1 (stereo not given) do in these assays?
a7 integrin act: -28.1%; D3 ag: -40.3; D3 antag: -66.9*

Results for COc1cc(OC)cc(-c2c(-c3cccs3)c3cc(-c4ccc(N(C)C)nc4)ccc3n2C)c1 ?
a7 integrin act: -35.2%; D3 ag: 46.7*; D3 antag: 0.0

Results for Cc1cc(C)n(-c2nc(SCC(=O)O)c3c4c(sc3n2)COC(C)(C)C4)n1 ?
a7 integrin act: 1.4%; D3 ag: -1.2; D3 antag: 0.0

Results for COc1ccccc1-c1cc(C(=O)NCc2ccccc2)no1 ?
a7 integrin act: 4.9%; D3 ag: -27.5; D3 antag: -51.7*

How did CCC(C)NCCOc1cccc(Br)c1 (stereo not given) do in these assays?
a7 integrin act: -28.1%; D3 ag: 0.2; D3 antag: -71.8*

Results for COc1cc(C(=O)OCCN2CCCCC2)ccc1O ?
a7 integrin act: 20.2%; D3 ag: -13.8; D3 antag: -57.8*

What do the screens show for `CC(C)COc1ccc(C(=O)OCCN2CCCCC2)cc1`?
a7 integrin act: 0.5%; D3 ag: -12.2; D3 antag: 1.5

What do the screens show for `Cc1ccc2nc(-c3cccc(SC4CCCCC4)c3)c(NCc3ccccc3)n2c1`?
a7 integrin act: -26.9%; D3 ag: 5.1; D3 antag: 58.0

Results for COc1cc(NC(=O)c2cc(OC)c(OC)c(OC)c2)c2ncccc2c1 ?
a7 integrin act: -20.7%; D3 ag: 17.3; D3 antag: 82.4

Results for Nc1nc(N)nc(-c2cc(O)ccc2O)n1 ?
a7 integrin act: -8.8%; D3 ag: 18.4; D3 antag: 7.4

What do the screens show for `Cc1ccc(O)c(N=CC2=C(O)c3ccccc3C2=O)c1`?
a7 integrin act: 0.0%; D3 ag: -11.9; D3 antag: -53.6*

How did COc1ccc(-c2nn(-c3ccccc3)cc2/C=C/C(=O)NCCCn2ccnc2)cc1OC do in these assays?
a7 integrin act: 0.0%; D3 ag: 6.2; D3 antag: -4.1

What do the screens show for `COc1ccc(C(CNC(=O)c2cccc(S(=O)(=O)Nc3ccc(F)cc3)c2)N2CCCC2)cc1` (stereo not given)?
a7 integrin act: -33.5%; D3 ag: -29.3; D3 antag: inconclusive

How did O=C(/C=C/c1ccccc1)Nc1ccc(CN2CCOCC2)cc1 do in these assays?
a7 integrin act: -8.2%; D3 ag: 2.2; D3 antag: -6.6

How did Cc1ccc(C(=O)NNC(=S)Nc2cccc(Cl)c2Cl)cc1[N+](=O)[O-] do in these assays?
a7 integrin act: 3.4%[7.66 µM]; D3 ag: 14.2; D3 antag: 28.2

What do the screens show for `Cn1c(NC(=O)c2ccc(F)cc2)nc2ccccc21`?
a7 integrin act: inconclusive; D3 ag: -9.0; D3 antag: -14.2

Results for C=CC[C@@H](CC(=O)NCCO)C(=O)N[C@@H](COC(=O)[C@@H](CC=C)Cc1ccc(F)cc1)Cc1ccccc1 ?
a7 integrin act: -17.5%; D3 ag: -6.5; D3 antag: -24.9

Results for c1ccc(CC2CNc3ccccc3CN2)cc1 (stereo not given) ?
a7 integrin act: 1.6%; D3 ag: -5.1; D3 antag: -51.8*

Results for CC(=O)Nc1ccc(NC(=O)C(C)OC(=O)CCCc2c[nH]c3ccccc23)cc1 (stereo not given) ?
a7 integrin act: 19.1%; D3 ag: 1.4; D3 antag: 4.1

How did CN1CCN(CCOc2cccc(Cl)c2)CC1 do in these assays?
a7 integrin act: 13.1%; D3 ag: 1.2; D3 antag: inconclusive

What do the screens show for `CC(C)NC(=O)N(C)C[C@@H]1Oc2ccc(NC(=O)Nc3ccc(C(F)(F)F)cc3)cc2CC(=O)N([C@H](C)CO)C[C@@H]1C`?
a7 integrin act: 29.8%; D3 ag: -27.9; D3 antag: 25.1

What do the screens show for `O=c1cc(N2CCCCC2)c(-c2ccccc2)nn1Cc1ccc(Cl)cc1`?
a7 integrin act: 18.5%; D3 ag: -2.0; D3 antag: -15.3

How did COC(=O)c1ccccc1NC(=O)c1cc[n+](C)cc1 do in these assays?
a7 integrin act: 4.8%; D3 ag: 5.8; D3 antag: 1.8

How did CCCN(CCC)C(=O)Cc1ccc(F)cc1 do in these assays?
a7 integrin act: 1.7%; D3 ag: 4.8; D3 antag: -5.0

What do the screens show for `COc1ccc(C(C)(NC(C)=O)c2nc(-c3cccc(C#N)c3)cs2)cc1` (stereo not given)?
D3 ag: 7.9; D3 antag: 13.8

Results for Cc1ccc(C(NC(=O)NCCCN2CCOCC2)=C(Cl)Cl)cc1F ?
a7 integrin act: -56.5%; D3 ag: 0.3; D3 antag: -75.3*

Assay outcomes from PubChem.
